Records with an inconclusive call do not appear. For some assays here: Entries with a potency or affinity are not part of this list. Activity calls are given as the source filed them.
Legend:
[1] = Ebola virus entry assay, ratio channel
[2] = Ebola virus entry assay, green channel fluorescence
[3] = Ebola virus entry assay, reporter ratio channel; AC50: Channel type: primary unless noted; outcome: Channel type: primary unless noted
[4] = Ebola virus entry assay, blue channel (ratio component)
[5] = qHTS assay for measurement of the activity of small molecule inhibitors on Zika virus induced Caspase-3 activity in human iPSC derived neural progenitor cells (hNPCs) (AID 1224857; active = well fitted curve in the direction sought with a large enough effect; an effect the other way counts as inactive or inconclusive; also: nearly all actives have a fitted effect of over 65% in size); details: hNPCs ZIKV-induced caspase-3/7, Caspase-Glo luminescence, 6 h; series mostly up to 45.7 µM
Outline: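 Pretreat hNPCs with compound 1 h; infect ZIKV 2 FFU/cell; 6 h 37 C, 5% CO2; Caspase-Glo 3/7, 30 min RT; luminescence; normalize to no-virus and virus-only wells.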

[6] = qHTS assay for measurement of the activity of small molecule inhibitors on Zika virus induced Caspase-3 activity in human astrocytoma cells (AID 1224859; active = well fitted curve in the direction sought with a large enough effect; an effect the other way counts as inactive or inconclusive); details: SNB-19 ZIKV-induced caspase-3/7, luminescence, 6 h; series mostly up to 45.7 µM
Outline: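 Human SNB-19 astrocytoma cells in RPMI 1640 with 10% FBS receive compound one hour ahead of Zika virus at 2 FFU/cell. After 6 h infection, caspase-3/7 activity is detected by Caspase-Glo luminescence.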

[7] = qHTS assay to identify small molecule inhibitors of chordoma cells - UCH-1 (AID 1259355; active = well fitted curve in the direction sought with a large enough effect; an effect the other way counts as inactive or inconclusive; also: nearly all actives have a fitted effect of over 55% in size); details: UCH-1 chordoma viability, CellTiter-Glo, 48 h, combination; series mostly up to 46.1 µM
Outline: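 800 cells/well, overnight attach; compounds pinned at 15 concs, then auranofin/camptothecin/doxorubicin/rubitecan/topotecan combo added; 48hr 37 C, 5% CO2; CellTiter-Glo, 30min RT, luminescence.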

[8] = qHTS assay to identify small molecule inhibitors of chordoma cells - UCH-2 (AID 1259356; active = well fitted curve in the direction sought with a large enough effect; an effect the other way counts as inactive or inconclusive); details: UCH-2 chordoma viability, CellTiter-Glo ATP luminescence, 48 h; series mostly up to 46.1 µM
[9] = High-throughput drug toxicity screening in the BPDCN cell line Gen2.2 (AID 1224824); details: Gen2.2 BPDCN cells; at 45.8 µM (top of the series) unless noted;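 also: cells exposed to compounds for 48 h before reading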
Outline: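 CellTiter-Glo luminescence after 48 h compound exposure of Gen2.2 cells; percent activity set with DMSO as 100% and bortezomib (9.2 uM final) as 0%. Cells seeded at 500 per well, RPMI + 10% FBS, 37 °C.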

[10] = High-throughput drug toxicity screening in the BPDCN cell line Cal-1 (AID 1224825); details: Cal-1 BPDCN cell viability, qHTS; at 45.8 µM (top of the series) unless noted
Outline: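 Percent activity derived from CellTiter-Glo luminescence, scaling DMSO to 100% and 9.2 uM final bortezomib to 0%. BPDCN Cal-1 cells (500/well, RPMI plus 10% FBS) incubated with compounds 48 hours at 37C before reading.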

[11] = qHTS Screen of the MIPE 4.0 Collection Against Ewings Sarcoma (TC32) (AID 1259256; active = well fitted curve in the direction sought with a large enough effect; an effect the other way counts as inactive or inconclusive; also: nearly all actives have a fitted effect of over 45% in size; also: potency is read from the fitted curve at half-maximal effect); details: TC32 Ewing sarcoma viability, CellTiter-Glo, 48 h; series mostly up to 45.8 µM
Outline: (§1)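 Cells plated in serum-containing RPMI (5% FBS) and treated with compound dilutions for 48 h. Readout luminescent viability; normalization relied on vehicle (no inhibition) and media-only columns (full inhibition).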

[12] = Ebola virus entry assay, blue channel fluorescence
[13] = Ebola virus entry reporter assay, green channel fluorescence
[14] = Ebola virus entry cell assay, ratio channel
[15] = Immunotoxin (HA22) sensitization/mitigation study. Vehicle arm (PBS) (AID 1159510); details: cancer cells viability with PBS vehicle (HA22 study); series mostly up to 46.1 µM; also: potency is read from the fitted curve at half-maximal effect
[16] = Immunotoxin (SS1P) sensitization/mitigation study. Vehicle arm (DMEM) (AID 1159513); details: cell viability with vehicle (DMEM); series mostly up to 46.1 µM; also: potency is read from the fitted curve at half-maximal effect
[17] = qHTS Screen of the MIPE 4.0 Collection Against Ewings Sarcoma (TC71) (AID 1259253; active = well fitted curve in the direction sought with a large enough effect; an effect the other way counts as inactive or inconclusive; also: nearly all actives have a fitted effect of over 40% in size); details: TC71 Ewing sarcoma viability, CellTiter-Glo, 48 h; series mostly up to 45.8 µM
Outline: as §1

[18] = qHTS Screen of the MIPE 4.0 Collection Against Ewings Sarcoma (EW8) (AID 1259255; active = well fitted curve in the direction sought with a large enough effect; an effect the other way counts as inactive or inconclusive; also: nearly all actives have a fitted effect of over 35% in size); details: EW8 Ewing sarcoma viability, CellTiter-Glo, 48 h; series mostly up to 45.8 µM
Outline: as §1

[19] = Identifying Small Molecule Inhibitors of Pancreatic Cancer Stem Cells (SN12C, Adherent) (AID 1259358; active = well fitted curve in the direction sought with a large enough effect; an effect the other way counts as inactive or inconclusive;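 also: cell survival measured after 48 h of compound exposure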); details: viability/growth inhibition; series mostly up to 46.1 µM
Outline: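 Pre-formed 14-day tumor spheroids or adherent cells dosed and incubated 48 h, 37C, 5% CO2. Viability assessed by CellTiter-Glo.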

[20] = qHTS Screen of the MIPE 4.0 Collection Against Ewings Sarcoma (RDES) (AID 1259252; active = well fitted curve in the direction sought with a large enough effect; an effect the other way counts as inactive or inconclusive; also: nearly all actives have a fitted effect of over 35% in size); details: RD-ES Ewing sarcoma viability, CellTiter-Glo, 48 h; series mostly up to 45.8 µM
Outline: as §1

Nc1nc(N)nc(NC2CC2)n1
inactive: outcome [1] | outcome [2] | outcome [3] | outcome [4] | outcome [5] | outcome [6] | outcome [7] | outcome [8]

CCC1(c2ccccc2)C(=O)N(COC)C(=O)N(COC)C1=O
inactive: outcome [1] | outcome [2] | outcome [3] | outcome [4] | outcome [6] | outcome [7] | outcome [8]

O=C1OC(c2ccc(O)c(S(=O)(=O)O)c2)(c2ccc(O)c(S(=O)(=O)O)c2)c2c(Br)c(Br)c(Br)c(Br)c21
inactive: outcome [1] | outcome [2] | outcome [3] | outcome [4] | outcome [6] | outcome [7] | outcome [8]

CC(C)(C)CC(C)(C)c1ccc(OCCOCC[N+](C)(C)Cc2ccccc2)cc1
active: AC50 [1] 2.51 µM | AC50 [3] 2.51 µM

CNC(C)(C)Cc1ccccc1
inactive: outcome [1] | outcome [2] | outcome [3] | outcome [4] | outcome [5] | outcome [6] | outcome [7] | outcome [8]

COc1cccc2c1C(=O)c1c(O)c3c(c(O)c1C2=O)C[C@@](O)(C(=O)CO)CC3OC1CC(N2CCOC(OC)C2)C(O)C(C)O1 (stereo not given in full)
active: AC50 [3] 31.6 µM
inactive: outcome [1] | outcome [4]

C[C@]12CC[C@H]3[C@@H](CC[C@@]45O[C@H]4C(O)=C(C#N)C[C@]35C)[C@H]1CC[C@H]2O
28.9%: cell viability, % of control (lower = more cytotoxic) [9]
active: Potency [11] 20.9 µM
inactive: outcome [1] | outcome [3] | outcome [4] | outcome [5] | outcome [6]
51.6%: viability (% of control) [10]

COC(=O)[C@@H]1[C@H]2C[C@H]3c4[nH]c5ccccc5c4CCN3C[C@@H]2CC[C@@H]1O
inactive: outcome [1] | outcome [3] | outcome [4]

Nc1nc2ccc(OC(F)(F)F)cc2s1
active: Potency [15] 23.5 µM
inactive: outcome [2] | outcome [12] | outcome [3] | outcome [4] | outcome [13] | outcome [14]

CC(CCc1ccc(O)cc1)NCCc1ccc(O)c(O)c1 (stereo not given)
inactive: outcome [2] | outcome [12] | outcome [3] | outcome [4] | outcome [13] | outcome [14]

O=C1CN(/N=C/c2ccc([N+](=O)[O-])o2)C(=O)N1
inactive: outcome [2] | outcome [12] | outcome [3] | outcome [4] | outcome [14]

CN(C)[C@@H]1C(=O)C(C(N)=O)=C(O)[C@@]2(O)C(=O)C3=C(O)c4c(O)cccc4C[C@H]3C[C@@H]12
inactive: outcome [4]
active: AC50 [1] 17.8 µM | AC50 [3] 17.8 µM

CCN(CC)C(=O)[C@@H]1C=C2c3cccc4[nH]cc(c34)C[C@H]2N(C)C1
inactive: outcome [1] | outcome [3] | outcome [5] | outcome [6]

CCCCN(CCCC)CCCOC(=O)c1ccc(N)cc1
inactive: outcome [4]
active: AC50 [1] 8.91 µM | AC50 [3] 8.91 µM

O=P1(N(CCCl)CCCl)NCCCO1 (stereo not given)
17%: cell viability, % of control (lower = more cytotoxic) [9]
104%: viability (% of control) [10]
active: Potency [11] 0.0021 µM
inactive: outcome [2] | outcome [12] | outcome [3] | outcome [4] | outcome [13] | outcome [14] | Potency [15] | Potency [16] | outcome [6] | Potency [17] | outcome [18] | outcome [7] | outcome [8] | outcome [19]

Nc1ccc(C(=O)O)c(O)c1
inactive: outcome [2] | outcome [12] | outcome [3] | outcome [4] | outcome [13] | outcome [14]

CNNCc1ccc(C(=O)NC(C)C)cc1
inactive: outcome [2] | outcome [12] | outcome [3] | outcome [4] | outcome [14]

CN1C(C(=O)Nc2ccccn2)=C(O)c2ccccc2S1(=O)=O
inactive: outcome [2] | outcome [12] | outcome [3] | outcome [4] | outcome [14]

CNCCCC12CCC(c3ccccc31)c1ccccc12
active: AC50 [1] 3.16 µM | AC50 [14] 3.16 µM
inactive: outcome [3] inactive [Channel type: confirmation] | outcome [4]

COc1ccc(C(=O)c2ccccc2)c(O)c1
inactive: outcome [1] | outcome [3] | outcome [4]

Clc1ccc2nsnc2c1NC1=NCCN1
inactive: outcome [2] | outcome [12] | outcome [3] | outcome [4] | outcome [14]

O=c1c(C2CC(c3ccc(-c4ccc(Br)cc4)cc3)Cc3ccccc32)c(O)sc2ccccc12 (stereo not given)
inactive: outcome [1] | outcome [3] | outcome [4] | outcome [5] | outcome [6]

Nc1nc(Cl)nc2c1ncn2[C@@H]1O[C@H](CO)[C@@H](O)[C@@H]1F
inactive: outcome [2] | outcome [12] | outcome [3] | outcome [4] | outcome [14]

COc1ccc(C(=O)c2ccccc2O)c(O)c1
inactive: outcome [2]

Cn1nnc2c(C(N)=O)ncn2c1=O
inactive: outcome [2] | outcome [12] | outcome [3] | outcome [4] | outcome [14]

CCS(=O)(=O)CCn1c([N+](=O)[O-])cnc1C
inactive: outcome [2] | outcome [12] | outcome [3] | outcome [4] | outcome [13] | outcome [14]

Cc1nnc(SCC2=C(C(=O)O)N3C(=O)[C@@H](NC(=O)Cn4cnnn4)[C@H]3SC2)s1
inactive: outcome [2] | outcome [12] | outcome [3] | outcome [4] | outcome [14]

O=C(CCCN1CCC2(CC1)C(=O)NCN2c1ccccc1)c1ccc(F)cc1
inactive: outcome [2]

CC1COc2c(N3CCN(C)CC3)c(F)cc3c(=O)c(C(=O)O)cn1c23 (stereo not given)
inactive: outcome [2] | outcome [12] | outcome [3] | outcome [4] | outcome [13] | outcome [14]

CC(NC(C)(C)C)C(=O)c1cccc(Cl)c1 (stereo not given)
145%: cell viability, % of control (lower = more cytotoxic) [9]
97.9%: viability (% of control) [10]
inactive: outcome [2] | outcome [12] | outcome [3] | outcome [4] | outcome [13] | outcome [14] | outcome [5] | outcome [6] | Potency [20] | Potency [17] | outcome [18] | Potency [11] | outcome [7] | outcome [8]

NC(=O)c1cnccn1
inactive: outcome [2] | outcome [12] | outcome [3] | outcome [4] | outcome [14]

COc1ccc2c(c1)c(CC(=O)OC/C=C(\C)CC/C=C(\C)CCC=C(C)C)c(C)n2C(=O)c1ccc(Cl)cc1
inactive: outcome [1] | outcome [3] | outcome [4]

S=c1nc[nH]c2nc[nH]c12
inactive: outcome [2] | outcome [12] | outcome [3] | outcome [4] | outcome [13] | outcome [14]
active: Potency [15] 0.605 µM | Potency [16] 0.605 µM

— PubChem BioAssay (NCATS)
